From PubChem
TDP-43 yeast inh = inhibitors of TDP-43 toxicity in yeast | TDP-43 expressing yeast growth rescue, BacTiter-Glo, 24 h | Potency, µM (highest dose often 46.1 µM), without a hit: top-dose growth rescue (activation), hits mostly activators | actives 1.8% (n = 410,000); further: potency means the concentration at half of the fitted maximal effect; % of control where 0% means no effect; nearly all actives have a fitted effect of over 50% in size
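Readout is BacTiter-Glo luminescence of cell growth, so inhibitors register as activators. TDP-43-expressing yeast at OD600=0.02 in galactose medium, after raffinose pregrowth to mid-log, were incubated with compound for 24 hr at 30 deg C.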
mIDH1 inhibitor = blocks human mutant IDH1 R132H enzyme. Potency, µM (series often up to 76.6 µM), inactives show at the top dose activity change, negative = inhibition, usual class: inhibitors. O75874. actives 0.093% (n = 390,000). IDH1-R132H enzyme, NADPH consumption, diaphorase/resazurin fluorescence. AID 602179; further: potency means the concentration at half of the fitted maximal effect; on the % scale 0 is the no-effect control and ±100 the full control effect; nearly all actives have a fitted effect of over 65% in size
Target sequence (O75874 whole entry R132H, stated change not applied): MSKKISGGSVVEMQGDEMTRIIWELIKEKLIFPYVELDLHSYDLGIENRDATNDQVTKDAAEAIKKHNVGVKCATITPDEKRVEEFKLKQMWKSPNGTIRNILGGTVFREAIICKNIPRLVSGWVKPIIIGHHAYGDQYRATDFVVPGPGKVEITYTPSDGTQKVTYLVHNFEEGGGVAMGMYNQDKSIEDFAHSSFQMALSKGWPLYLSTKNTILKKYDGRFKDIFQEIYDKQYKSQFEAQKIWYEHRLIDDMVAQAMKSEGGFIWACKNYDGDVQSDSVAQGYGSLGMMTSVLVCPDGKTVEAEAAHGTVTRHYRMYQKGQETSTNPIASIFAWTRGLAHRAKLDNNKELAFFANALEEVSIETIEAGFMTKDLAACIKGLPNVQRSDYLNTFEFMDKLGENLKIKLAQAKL
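IDH1-R132H (0.5 ug/mL dispensed) in pH 7.5 Tris buffer was preincubated 30 min with compound, then given a substrate mix of 0.016 mM NADPH and 2 mM alpha-KG for 80 min at room temperature; remaining NADPH was read by diaphorase/resazurin fluorescence.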
FUS yeast rescue = FUS proteinopathy suppression in yeast. Potency, µM (doses to about 76.6 µM), actives largely listed as activators. AID 1347120. S. cerevisiae FUS-expressing, growth rescue, OD600, 24 h. actives 0.24% (n = 390,000);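 further: potency means the concentration at half of the fitted maximal effect; plate controls were DMSO vehicle for no effect and reference control for full effect; nearly all actives have a fitted effect of over 55% in size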
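S. cerevisiae expressing FUS from galactose induction served as the toxicity model. Growth after 24hr at 30C, read as absorbance at 600 nm, indicates suppression of toxicity; compounds dosed at several concentrations.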
aSyn rescue = inhibitors of alpha-synuclein toxicity in yeast; Yeast expressing alpha-synuclein, growth rescue, BacTiter-Glo, 24 h; Potency, µM (titrated, usually from 46.1 µM), for inactives: top-dose growth rescue (activation), most hits filed as activators; actives 0.14% (n = 370,000); further: potency means the concentration at half of the fitted maximal effect; % of control where 0% means no effect; nearly all actives have a fitted effect of over 65% in size
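Galactose-induced alpha-syn yeast (OD600=0.02, raffinose-pregrown) + pinned cpd, 24 hr, 30 deg C; growth by BacTiter-Glo luminescence. Growth restoration scores as activation.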
Abeta yeast res = restores growth of yeast expressing A-beta42 peptide; actives 0.063% (n = 410,000); yeast expressing A-beta42, growth rescue, OD600, 48 h; response scale: 0% DMSO, 100% iron-clioquinol control; Potency, µM (series often up to 46.1 µM), actives largely listed as activators; AID 1347071; further: potency means the concentration at half of the fitted maximal effect; nearly all actives have a fitted effect of over 55% in size
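Yeast A-beta toxicity model in growth medium with pinned compounds, 48 h at 30 C; growth read as absorbance at 600 nm. Normalized to FeCl3/clioquinol equimolar mix (positive) and DMSO (negative).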
LDHA inh = LDHA (human) enzyme inhibition. activity change, % (values are at about 110 or 230 µM). AID 1347041. actives 0.15% (n = 480,000). purified LDHA, NADH/diaphorase-resazurin fluorescence; active compounds read low. P00338; in the data active means activity change below about -30%; inconclusive means mostly about -25% to -30%;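 further: plate controls were DMSO wells for no effect and wells without enzyme for full effect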
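Enzyme activity of human lactate dehydrogenase 5 (2 nM; 0.06 mM NADH, 0.2 mM pyruvate, 5 min, RT) is measured via a resazurin/diaphorase fluorescence readout of residual NADH.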
* marks the source's active call; other numbers are inactive results; ! = not confirmed by another sample. Compounds with a hit are over-represented: about 2% of the library has one in this group of screens. Unless noted, the call rests on the fitted dose curve; in most records, active means well fitted curve in the direction sought with a large enough effect; inconclusive means small, poorly fitted or top-dose-only effect, or another doubt; inactive means no such curve, though single readings can be large; an effect the other way counts as inactive or inconclusive.

For CCOC(=O)c1sc(NC(=O)CSc2n[nH]c(-c3ccncc3)n2)c(C#N)c1C the results were TDP-43 yeast inh -1.9%, mIDH1 inhibitor 1.0%, FUS yeast rescue inactive, aSyn rescue -2.5%, Abeta yeast res inactive and LDHA inh -5.4.
`OCCN1CCN(C(=S)Nc2cccc(C(F)(F)F)c2)CC1` gave TDP-43 yeast inh -2.6%, mIDH1 inhibitor -6.2%, FUS yeast rescue inactive, aSyn rescue -8.1%, Abeta yeast res inactive and LDHA inh -32.8*!.
Cc1ccc(CCNC(=O)c2cc3c(s2)-c2ccccc2OC3)cc1 was read as TDP-43 yeast inh 9.8%, mIDH1 inhibitor 2.3%, FUS yeast rescue inactive, aSyn rescue -0.9%, Abeta yeast res inactive and LDHA inh -36.4*.
Screening CCOC(=O)C1CCCN(C2CC(=O)N(c3ccc(C(C)C)cc3)C2=O)C1 (configuration not stated) returned TDP-43 yeast inh 35.5µM*, mIDH1 inhibitor -1.1%, FUS yeast rescue inactive, aSyn rescue 5.6%, Abeta yeast res inactive and LDHA inh -8.6.
For Clc1ccc(-c2csc(N/N=C/c3cccnc3)n2)c(Cl)c1 the results were TDP-43 yeast inh 12.6µM*, mIDH1 inhibitor -2.9%, FUS yeast rescue inconclusive, aSyn rescue -0.9%, Abeta yeast res inactive and LDHA inh 0.1.
Screening Cc1ccc(C2CCCN2Cc2nc(-c3ccco3)no2)cc1 (configuration not stated) returned LDHA inh -2.8.
CCNc1cc(C)nc(Nc2ccc(NC(=O)c3cccc(Cl)c3)cc2)n1 was read as LDHA inh 14.1.
For Cc1ccc2oc(=O)n(CCCOc3ccccc3)c2c1 the results were TDP-43 yeast inh 35.5µM*, mIDH1 inhibitor 7.6%, FUS yeast rescue inactive, aSyn rescue 8.0%, Abeta yeast res inactive and LDHA inh -2.7.
Screening CC1CCN(CC2CCCCN2)CC1 (configuration not stated) returned LDHA inh -3.5.
`COc1ccc(/C=C/C(=O)N2CCN(S(=O)(=O)c3ccccc3Br)CC2)cc1OC` gave TDP-43 yeast inh 22.4µM*, mIDH1 inhibitor 7.3%, FUS yeast rescue inconclusive, aSyn rescue inconclusive, Abeta yeast res inactive and LDHA inh -1.5.
Screening COc1cccc(-n2nnnc2S(C)(=O)=O)c1 returned TDP-43 yeast inh 1µM*, mIDH1 inhibitor -2.4%, aSyn rescue -17.1%, Abeta yeast res inactive and LDHA inh -6.3.
c1coc(CN(Cc2ccco2)c2ncnc3c2oc2ccccc23)c1 was read as TDP-43 yeast inh 20µM*, mIDH1 inhibitor -1.8%, FUS yeast rescue inconclusive, aSyn rescue 1.5%, Abeta yeast res inactive and LDHA inh 0.5.
CC(C)(C)NC(=O)NC(=O)Cn1nc(C(=O)O)c2ccccc2c1=O was read as LDHA inh -8.8.
Screening CCOc1ccc2nc(COc3ccc(C)cc3)[nH]c2c1 returned LDHA inh 1.4.
`Cc1cc(C)nc(Nc2cccc(Cl)c2)n1` gave TDP-43 yeast inh 8.91µM*, mIDH1 inhibitor 1.7%, FUS yeast rescue inactive, aSyn rescue 0.0%, Abeta yeast res inactive and LDHA inh -3.0.
`Cc1nc2c(OCCOc3ccccc3)cccn2c1N(C)C(=O)CCC1CCCC1` gave TDP-43 yeast inh inconclusive, FUS yeast rescue inactive, aSyn rescue 10.4%, Abeta yeast res inactive and LDHA inh 8.0.
`CCN1CCN(Cc2cccc(Oc3ccccc3)c2)CC1` gave TDP-43 yeast inh -17.3%, mIDH1 inhibitor 9.5%, FUS yeast rescue inactive, aSyn rescue 10.7%, Abeta yeast res inactive and LDHA inh -31.8*.
N#C/C(=C\c1ccc([N+](=O)[O-])o1)C(=O)NC1CCCCC1 was read as LDHA inh -2.4.
For CN=c1scc(-c2ccco2)n1/N=C/c1ccc(O)c(O)c1 the results were TDP-43 yeast inh 28.2µM*, mIDH1 inhibitor 5.4%, FUS yeast rescue inactive, aSyn rescue 13.4%, Abeta yeast res inactive and LDHA inh 7.9.
Screening Cc1nn(C)c(C)c1CNCc1cccnc1N1CCOCC1 returned LDHA inh -38.5*.
`CC1=CCCC(C)(C)C1/C=C/C(C)=N\NC(=S)Nc1cccnc1` (configuration not stated) gave LDHA inh -4.4.
Screening N/C(=N\OC(=O)CC1CCCCC1)c1ccc([N+](=O)[O-])cc1 returned TDP-43 yeast inh 17.8µM*, mIDH1 inhibitor 3.4%, aSyn rescue -6.2%, Abeta yeast res inactive and LDHA inh 0.6.
For O=C(Cc1c(F)cccc1Cl)OCC(=O)N1CCc2ccccc21 the results were TDP-43 yeast inh 11.2µM*, mIDH1 inhibitor 0.1%, FUS yeast rescue inactive, aSyn rescue 6.8%, Abeta yeast res inactive and LDHA inh -5.5.
Screening CCOC(=O)c1sc(Nc2ccccc2)nc1C returned TDP-43 yeast inh inconclusive, mIDH1 inhibitor 6.9%, FUS yeast rescue inactive, aSyn rescue 4.5%, Abeta yeast res inactive and LDHA inh 12.0.
Screening O=C(O)C(c1c[nH]c2ccc(Cl)cc12)N1CCN(c2cccc(Cl)c2)CC1 (configuration not stated) returned LDHA inh 0.1.
`CN1C(=O)N(CC(=O)N2CCN(S(=O)(=O)c3ccc4c(c3)CCC4)CC2)C(=O)C12CCCCC2` gave TDP-43 yeast inh 10.7%, mIDH1 inhibitor 0.4%, FUS yeast rescue inactive, aSyn rescue 6.8%, Abeta yeast res inactive and LDHA inh -3.7.
CSc1ccccc1-n1nnnc1SCc1ccccc1 was read as TDP-43 yeast inh 12.6µM*, mIDH1 inhibitor 6.8%, FUS yeast rescue inactive, aSyn rescue 0.1%, Abeta yeast res inactive and LDHA inh -2.9.
Screening Cc1[nH]c2ccccc2c1SCCNC(=O)c1ccc2ccccc2c1 returned LDHA inh -0.8.
